Screening data (PubChem)
An excerpt weighted towards active compounds, which were near 5.7% of everything screened.
DAX1 inh-1 = blocks DAX1 repression of SF-1 activated StAR promoter. HEK293T StAR-luciferase reporter, SF-1/DAX-1 repression relief. inhibition, % at 6.8 µM. 370,000 compounds, 1.1% hits;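 active = inhibition above the mean over all tested compounds plus 3 SD, cut at about 3.6% in these data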;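 also: higher inhibition means more luminescence from relief of DAX-1 repression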
DAX1 inh-2 = NR0B1 (DAX1) inhibition | P51843 | HEK293 Gal4-DAX1 luciferase reporter, luminescence | inhibition, % at 6.75 µM | 340,000 compounds, 0.99% hits;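 active = inhibition above the mean over all tested compounds plus 3 SD, cut at about 4.2% in these data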;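 also: inhibition shows as a rise in luminescence from relieved DAX1 repression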
Target sequence (P51843 207-470 limits assumed): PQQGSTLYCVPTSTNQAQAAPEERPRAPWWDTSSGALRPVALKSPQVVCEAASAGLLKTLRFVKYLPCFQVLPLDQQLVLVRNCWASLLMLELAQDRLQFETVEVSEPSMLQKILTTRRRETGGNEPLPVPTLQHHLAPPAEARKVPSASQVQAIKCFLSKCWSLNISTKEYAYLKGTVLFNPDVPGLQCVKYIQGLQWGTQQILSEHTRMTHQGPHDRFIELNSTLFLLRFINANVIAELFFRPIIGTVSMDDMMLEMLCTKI
hgDAF-12 ag = activates the H. glycines DAF-12 receptor ligand-binding domain. AID 687014. HEK293 GAL4-hgDAF12 UAS-luciferase reporter, agonist luminescence; normalized to butyrate control. 370,000 compounds, 1.8% hits. activation, % at 6.8 µM;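 active = activation above a cutoff set at the mean of all screened compounds plus 3 SD, cut at about 10% in these data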
AHR activator = activators of human aryl hydrocarbon receptor. 320,000 compounds, 2.5% hits. activation, % at 5 µM. AHR-responsive luciferase reporter cells, luminescence; in the data active = activation above about 47%
ssDAF12 agonist = activators of S. stercoralis DAF-12 nuclear receptor | 370,000 compounds, 1% hits | HEK293 ssDAF-12/GRIP1 lit1-tk-luc reporter, luminescence; % of 3 µM dafachronic acid response | activation, % at 6.8 µM;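 active = activation above the mean over all tested compounds plus 3 SD, cut at about 0.9% in these data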
hcDAF12 agonist = activates DAF-12 receptor from parasite H. contortus; activation, % at 6.8 µM; 370,000 compounds, 1.4% hits; AID 652067; HEK293 hcDAF-12 lit1-tk-luc reporter, luminescence; 0% DMSO, 100% Δ7-dafachronic acid;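 active = activation above the mean of all tested compounds plus 3 SD, cut at about 5.5% in these data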
Of the large screens only hits and unclear results are named; the others gave an inactive call.

O=c1[nH]c(CSc2nc3ccccc3s2)nc2ccccc12	AHR activator 66
COc1cc2c(cc1NC(=O)c1ccncc1)oc1ccccc12	AHR activator 64 (no result: DAX1 inh-1, hgDAF-12 ag, ssDAF12 agonist, hcDAF12 agonist)
Cc1cn(C(=O)C(C)N2C(=O)c3ccccc3C2=O)c(C)n1 (configuration not stated)	none
COc1cccc(CNc2ccc3c(c2)nc(C)n3C)c1OC	AHR activator 67.1
COc1cccc(-c2nnc(NC(=O)c3cccs3)s2)c1	AHR activator 64
O=C(NN=C1c2ccccc2-c2ccccc21)c1cccc(Br)c1	AHR activator 56
COC(=O)CSc1nnc(-c2cccnc2)n1-c1cccc(OC)c1	none
COc1ccc(C2C(C#N)=C(N)N(N(C)C)C3=C2C(=O)CC(C)(C)C3)cc1OC (configuration not stated)	none
CCc1ccc(N/C(N)=N/c2nc(CSc3ncccn3)cc(=O)[nH]2)cc1	AHR activator 50.1
COc1cccc(NC(=O)COc2ccc3c(c2)CCC3)c1	none
Cc1onc(-c2ccccc2)c1C(=O)Nc1ccc(NC(=O)c2c(-c3ccccc3)noc2C)cc1	DAX1 inh-2 5.1
COCCN(C(=O)c1ccco1)c1nc(-c2ccccc2)cs1	none
Cc1ccc(Sc2ccc(NC(=O)c3ccc(S(C)(=O)=O)cc3Cl)cc2)cc1	AHR activator 48
O=C(/C=C/c1ccc(Cl)cc1)Nc1ccc(N2CCCCC2)cc1	none
CCOCC(=O)Nc1c(C(=O)OCC)oc2ccccc12	AHR activator 68
CCCOc1ccc(-c2nnn(CC(=O)N3CCCCC3)n2)cc1	none
O=C(CCNS(=O)(=O)c1ccc2[nH]c(=O)oc2c1)Nc1ccccc1	none (no result: DAX1 inh-1, hgDAF-12 ag, ssDAF12 agonist, hcDAF12 agonist)
Cc1ccc(C(=O)Nc2cc(Cl)ccc2Oc2ccccc2)cc1[N+](=O)[O-]	AHR activator 67
CCOC(=O)c1c(NC(=O)CN2CCN(c3ccc(Cl)cc3)CC2)sc(C)c1C	none
O=C(COc1ccccc1)NCC(=O)N/N=C/c1ccc(O)cc1O	DAX1 inh-2 7.1
CC(C)(C)NS(=O)(=O)c1cc2c3c(c1)CCN3C(=O)CC2	none
Cc1ccccc1C1=NC(c2ccc(F)cc2F)ON1 (configuration not stated)	none
COc1ccc2nc(NC(=O)Nc3cccc4ccccc34)sc2c1	AHR activator 64.5
CCOCC(=O)Nc1cc(C(=O)Nc2ccc(F)cc2)ccc1Cl	AHR activator 63.4 (no result: DAX1 inh-1, DAX1 inh-2, hgDAF-12 ag, ssDAF12 agonist, hcDAF12 agonist)
CCOc1cc(OCC)cc(C(=O)N2CCC[C@@H]2C(=O)N2CCC[C@@H]2C(=O)NCc2ccccc2Cl)c1	ssDAF12 agonist 1.0 (no result: DAX1 inh-2, AHR activator)
COc1ccc(-n2nc([N+](=O)[O-])c(=NCCc3ccccc3)n2O)cc1	none
O=C(N/N=C/c1cc([N+](=O)[O-])ccc1O)C1CC1	none
O=C(CC(NC(=O)c1ccccc1Cl)c1ccccc1)Nc1ccc2c(c1)OCO2 (configuration not stated)	AHR activator 60
COCc1cc(=O)[nH]c(Nc2nc3ccc(C)cc3o2)n1	AHR activator 48
Cc1cccc(N2CCN(Cc3ccc([N+](=O)[O-])o3)CC2)c1C	AHR activator 57.2
Cc1cc(NC(=O)c2ccc(F)cc2)n(CCOC(=O)c2ccc(F)cc2)n1	AHR activator 49.8
CCOC(=O)c1c(C)[nH]c(N=Nc2ccc(OC)cc2)c1C	none
O=C(c1ccco1)N1CCCC(Nc2ccc3c(c2)OCCO3)C1 (configuration not stated)	hcDAF12 agonist 6.3
CCOc1c(Br)cc(C(=O)Nc2cccc(S(=O)(=O)N3CCOCC3)c2)cc1OC	none (no result: AHR activator)
O=C(O)c1ccc(CS(=O)(=O)c2cccc(C(F)(F)F)c2)o1	DAX1 inh-2 4.5
CC(NC(=O)c1ccc(N2CCCC2)c([N+](=O)[O-])c1)c1ccc(S(N)(=O)=O)cc1 (configuration not stated)	none
CC1=C(C(=O)OCC2CCCO2)C(c2ccccc2OC(C)C)C2=C(CC(c3ccco3)CC2=O)N1 (configuration not stated)	none
CCOc1ccccc1NC(=O)c1cc(SC)ccc1Cl	AHR activator 72.4
CCn1c2ccccc2c2cc(NC(=O)COC(=O)c3cccc(S(=O)(=O)NC)c3)ccc21	AHR activator 100.1
COc1ccc(CC2(CO)CCN(Cc3cnn(-c4ccccc4OC)c3)CC2)cc1	DAX1 inh-2 5.8
Nc1nc(CN2CCCCCC2)nc(Nc2ccccc2)n1	none
CCOC(=O)Nc1ccc2c(c1)Cc1cc([N+](=O)[O-])ccc1-2	none (no result: AHR activator)
COc1ccc(CC(=O)Nc2cc3oc4ccccc4c3cc2OC)cc1	hgDAF-12 ag 12
O=C(CSc1nnc(-c2ccncc2)o1)Nc1cccc(F)c1	none
COc1ccc(N(CC(=O)Nc2ccc3c(c2)OCO3)S(=O)(=O)c2ccccc2)cc1OC	AHR activator 50
O=C(Nc1cccc(C(F)(F)F)c1)c1cccnc1NCCO	AHR activator 52
O=C(COc1ccccc1F)NNC(=O)c1cccc(-n2cccc2)c1	hcDAF12 agonist 6.3
CCn1cc(/C=N/O)c(C)n1	none
COC(=O)c1c(C)noc1-c1ccc(Cl)cc1	none
Cc1occc1-c1nnc(SCC(=O)N2CCCCC2C)o1 (configuration not stated)	none
CCOC(=O)c1[nH]c(C)c(C(=O)Nc2ccccc2F)c1C	none
CSc1nc(N)n2nccc2n1	hcDAF12 agonist 6.2 (no result: DAX1 inh-2, AHR activator)
C=C(C1=CCN(S(=O)C(C)(C)C)[C@H]1CCO)c1ccccc1 (some centres not stated)	none (no result: AHR activator)
COc1ccc2c(c1)CCc1c(C(=O)NCC(C)C)noc1-2	DAX1 inh-2 5.6, hgDAF-12 ag 13.2
CN(C)c1nc(Nc2ccc(Cl)cc2)nc(OCC#N)n1	AHR activator 49
CN(C)S(=O)(=O)c1cccc(NC(=O)c2ccncc2)c1	none
CCn1nc(NC(=O)c2ccccn2)c2cc3cc(C)ccc3nc21	AHR activator 71
CN(C)c1ccc(-c2nc3cnccn3c2Nc2ccc3c(c2)OCCO3)cc1	none
CC(C)N1CCN(c2ccncc2S(=O)(=O)N2CCCCC2)CC1	none (no result: AHR activator)
Cc1cc(N/N=C/c2ccncc2)nc2ccccc12	DAX1 inh-1 3.9 (no result: AHR activator)
CC(=C/c1ccccc1)/C=N/n1c(-c2ccco2)n[nH]c1=S	none
CN(C(=O)c1ccco1)c1nc(-c2ccccc2)cs1	DAX1 inh-1 3.7, hgDAF-12 ag 11, hcDAF12 agonist 5.9
Cc1ccc2[nH]c3c(c2c1)CCc1cn[nH]c1-3	AHR activator 53
Cn1c(=O)c2c(-c3ccccc3)n(-c3ccccc3)cc2n(C)c1=O	none (no result: AHR activator)
Cc1oc2ccc(OCC(N)=O)cc2c1C(=O)OC(C)C	AHR activator 59
COC(=O)C(Cc1c[nH]c2ccccc12)NC(=O)C(C)C (configuration not stated)	none
O=C(c1ccccc1)c1ccc(N2CCCC2)cc1	hgDAF-12 ag 12
Cc1ccc(NC(=O)C(=O)NCC2CCCO2)cc1 (configuration not stated)	none
